Laboratory results as given in PubChem BioAssay (EPA / NIEHS).
Records with an inconclusive call do not appear. Active and inactive are the calls of the source. The calls were made as follows: active = hit-call score of the fitted dose curve at least 0.9, where 1 is the maximum; inconclusive = response in the unintended direction; inactive = score below 0.9.

How the values were obtained:
[1] = molecular target: human Peroxisome Proliferator-activated Receptor alpha (PPARa), PPARA (gene 5465) (UniProt Q07869); experiment: ATG_PPARa_TRANS: Attagene TRANS-FACTORIAL HepG2 Assay for human Peroxisome Proliferator-activated Receptor alpha (PPARa) (AID 2283001);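 as to AC50: potency for gain of reporter signal over DMSO so agonist or activator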
Summary of the method: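 Measures transcriptional activity of an exogenous chimeric PPARa-Gal4 protein in transiently transfected HepG2 cells after 24 h dosing. Reporter mRNA quantified via RT-PCR and capillary electrophoresis; DMSO served as negative control.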

[2] = molecular target: human Peroxisome Proliferator-activated Receptor delta (PPARd), PPARD (gene 5467) (UniProt Q03181); experiment: ATG_PPARd_TRANS: Attagene TRANS-FACTORIAL HepG2 Assay for human Peroxisome Proliferator-activated Receptor delta (PPARd) (AID 2283002)
Summary of the method: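 HepG2 cells transiently transfected with GAL4-UAS multiplexed reporter units driven by exogenous chimeric NR-GAL4 proteins; 24 h compound exposure. Reporter mRNA measured by RT-PCR, 6-FAM primer extension, HpaI digestion and capillary electrophoresis; gain of signal fitted relative to DMSO.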

[3] = molecular target: Peroxisome proliferator-activated receptor gamma (Homo sapiens) (UniProt P37231); experiment: ATG_PPARg_TRANS: Attagene TRANS-FACTORIAL HepG2 Assay for human Peroxisome Proliferator-activated Receptor-gamma (PPARg) (AID 2283007)
Summary of the method: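 HepG2 cells transiently transfected with multiplexed GAL4-UAS reporter units and exogenous chimeric NR-Gal4 proteins; reporter mRNA quantified after 24 h compound exposure by RT-PCR, fluorescent labelling, HpaI digestion and capillary electrophoresis; gain-of-signal fitted versus DMSO baseline.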

[4] = molecular target: Nuclear receptor subfamily 1 group I member 2 (Homo sapiens) (UniProt O75469); experiment: ATG_PXR_TRANS: Attagene TRANS-FACTORIAL HepG2 Assay for human Pregnane X Receptor (PXR) (AID 2283008)
Summary of the method: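 HepG2 cells transiently transfected with multiple reporter units, here a PXR-GAL4 chimera driving a GAL4-UAS reporter; 24 h compound exposure. Reporter mRNA measured by RT-PCR, FAM labelling and capillary electrophoresis; gain of signal fitted against DMSO baseline.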

[5] = molecular target: Retinoic acid receptor RXR-alpha (Homo sapiens) (UniProt P19793); experiment: ATG_RXRa_TRANS: Attagene TRANS-FACTORIAL HepG2 Assay for human Retinoid X Receptor alpha (RXRa) (AID 2283012)
Summary of the method: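 HepG2 cells transiently transfected with multiplexed GAL4-UAS reporter units and chimeric NR-GAL4 fusions, dosed 24 h. Reporter mRNA measured by RT-PCR, FAM labelling, HpaI digestion and capillary electrophoresis; gain-of-signal fitted relative to DMSO baseline.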

[6] = molecular target: human Retinoid X Receptor beta (RXRb), RXRB (gene 6257) (UniProt P28702); experiment: ATG_RXRb_TRANS: Attagene TRANS-FACTORIAL HepG2 Assay for human Retinoid X Receptor beta (RXRb) (AID 2283013)
Summary of the method: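 HepG2 cells transiently transfected with multiplexed reporter units driven by GAL4-UAS and exogenous chimeric NR-Gal4 proteins; treated 24 h. Reporter mRNA measured by RT-PCR, 6-FAM labelling and capillary electrophoresis; gain-of-signal fitted versus DMSO baseline.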

[7] = molecular target: human Thyroid Receptor alpha (THRa1), THRA (gene 7067) (UniProt P10827); experiment: ATG_THRa1_TRANS: Attagene TRANS-FACTORIAL HepG2 Assay for human Thyroid Receptor alpha (THRa1) (AID 2283014)
Summary of the method: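 HepG2 cells transiently transfected with multiplexed GAL4-UAS reporter units for exogenous chimeric THRa1-Gal4; reporter mRNA measured 24 h after dosing by RT-PCR, 6-FAM labelling, HpaI digestion and capillary electrophoresis. Gain-of-signal fitted versus DMSO baseline.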

[8] = molecular target: human RAR-related Orphan Receptor gamma (RORg), RORC (gene 6097) (UniProt P51449); experiment: ATG_RORg_TRANS: Attagene TRANS-FACTORIAL HepG2 Assay for human RAR-related Orphan Receptor gamma (RORg) (AID 2283011)
Summary of the method: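 Readout: reporter transcript induction (RT-PCR, fluorescent primer extension, capillary electrophoresis) after 24 h compound exposure of transiently transfected HepG2 cells carrying a RORg-Gal4 chimera and GAL4-UAS reporters; DMSO served as baseline, with increasing signal fitted.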

[9] = molecular target: human RAR-related Orphan Receptor beta (RORb), RORB (gene 6096) (UniProt Q92753); experiment: ATG_RORb_TRANS: Attagene TRANS-FACTORIAL HepG2 Assay for human RAR-related Orphan Receptor beta (RORb) (AID 2283010)
Summary of the method: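 HepG2 cells were transiently transfected with multiplexed GAL4-UAS reporter units expressing chimeric nuclear receptor–GAL4 proteins, then dosed for 24 h. Reporter mRNA was quantified by RT-PCR with fluorescent labelling and capillary electrophoresis; gain of signal was fitted relative to DMSO.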

Retinoic acid receptor RXR-alpha (Homo sapiens), sequence (P19793 whole entry, looked up, the tested form may be a part): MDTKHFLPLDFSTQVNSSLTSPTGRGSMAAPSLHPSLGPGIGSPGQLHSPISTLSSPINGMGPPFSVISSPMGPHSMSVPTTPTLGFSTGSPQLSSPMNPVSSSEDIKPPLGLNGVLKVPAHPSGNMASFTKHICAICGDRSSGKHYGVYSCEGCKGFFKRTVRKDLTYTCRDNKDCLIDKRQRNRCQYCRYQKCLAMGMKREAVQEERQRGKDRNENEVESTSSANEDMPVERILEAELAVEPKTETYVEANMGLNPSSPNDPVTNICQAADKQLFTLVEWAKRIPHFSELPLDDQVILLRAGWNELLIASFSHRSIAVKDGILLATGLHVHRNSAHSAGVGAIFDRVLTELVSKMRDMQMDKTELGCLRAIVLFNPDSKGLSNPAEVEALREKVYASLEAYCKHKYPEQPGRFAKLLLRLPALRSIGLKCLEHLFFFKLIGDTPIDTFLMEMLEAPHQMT
human Retinoid X Receptor beta (RXRb), RXRB (gene 6257), sequence (P28702 whole entry, looked up, the tested form may be a part): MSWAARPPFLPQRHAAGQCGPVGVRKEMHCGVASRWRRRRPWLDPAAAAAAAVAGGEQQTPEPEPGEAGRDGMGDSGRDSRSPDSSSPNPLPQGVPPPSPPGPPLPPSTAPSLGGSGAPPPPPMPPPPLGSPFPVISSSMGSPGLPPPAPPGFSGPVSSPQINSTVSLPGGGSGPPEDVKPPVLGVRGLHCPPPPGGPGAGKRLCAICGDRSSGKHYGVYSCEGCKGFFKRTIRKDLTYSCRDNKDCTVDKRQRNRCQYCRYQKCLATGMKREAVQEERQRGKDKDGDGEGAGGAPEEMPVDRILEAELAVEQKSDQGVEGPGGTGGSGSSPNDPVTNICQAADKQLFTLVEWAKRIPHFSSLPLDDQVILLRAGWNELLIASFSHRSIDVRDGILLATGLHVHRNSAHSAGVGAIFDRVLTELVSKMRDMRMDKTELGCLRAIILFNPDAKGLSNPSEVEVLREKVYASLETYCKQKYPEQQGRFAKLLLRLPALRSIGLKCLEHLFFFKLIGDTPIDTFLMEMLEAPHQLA
human Peroxisome Proliferator-activated Receptor alpha (PPARa), PPARA (gene 5465), sequence (Q07869 whole entry, looked up, the tested form may be a part): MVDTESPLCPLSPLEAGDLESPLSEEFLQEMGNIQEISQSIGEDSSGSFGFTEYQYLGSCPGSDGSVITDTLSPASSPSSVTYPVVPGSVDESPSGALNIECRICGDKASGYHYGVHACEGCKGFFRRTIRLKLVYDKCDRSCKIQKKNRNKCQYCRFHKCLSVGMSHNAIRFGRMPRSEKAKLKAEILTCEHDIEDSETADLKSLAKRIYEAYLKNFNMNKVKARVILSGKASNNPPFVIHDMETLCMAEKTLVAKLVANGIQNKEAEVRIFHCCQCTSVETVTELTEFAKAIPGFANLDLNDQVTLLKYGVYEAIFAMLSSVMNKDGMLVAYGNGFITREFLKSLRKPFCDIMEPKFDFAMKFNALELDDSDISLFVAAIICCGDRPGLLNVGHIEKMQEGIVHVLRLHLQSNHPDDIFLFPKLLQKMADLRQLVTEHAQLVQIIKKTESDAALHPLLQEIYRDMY
human Peroxisome Proliferator-activated Receptor delta (PPARd), PPARD (gene 5467), sequence (Q03181 whole entry, looked up, the tested form may be a part): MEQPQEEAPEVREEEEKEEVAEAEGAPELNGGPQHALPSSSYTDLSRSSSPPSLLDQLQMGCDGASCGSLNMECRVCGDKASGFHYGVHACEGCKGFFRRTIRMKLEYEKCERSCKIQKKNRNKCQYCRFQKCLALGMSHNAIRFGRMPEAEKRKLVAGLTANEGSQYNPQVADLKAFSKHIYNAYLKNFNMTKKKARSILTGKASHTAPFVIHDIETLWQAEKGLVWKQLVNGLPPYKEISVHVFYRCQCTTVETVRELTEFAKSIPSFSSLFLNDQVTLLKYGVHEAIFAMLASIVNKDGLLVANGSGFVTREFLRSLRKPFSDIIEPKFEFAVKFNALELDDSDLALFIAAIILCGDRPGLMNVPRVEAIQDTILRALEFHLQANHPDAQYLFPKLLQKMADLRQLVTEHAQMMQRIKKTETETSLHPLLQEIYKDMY
Nuclear receptor subfamily 1 group I member 2 (Homo sapiens), sequence (O75469 whole entry, looked up, the tested form may be a part): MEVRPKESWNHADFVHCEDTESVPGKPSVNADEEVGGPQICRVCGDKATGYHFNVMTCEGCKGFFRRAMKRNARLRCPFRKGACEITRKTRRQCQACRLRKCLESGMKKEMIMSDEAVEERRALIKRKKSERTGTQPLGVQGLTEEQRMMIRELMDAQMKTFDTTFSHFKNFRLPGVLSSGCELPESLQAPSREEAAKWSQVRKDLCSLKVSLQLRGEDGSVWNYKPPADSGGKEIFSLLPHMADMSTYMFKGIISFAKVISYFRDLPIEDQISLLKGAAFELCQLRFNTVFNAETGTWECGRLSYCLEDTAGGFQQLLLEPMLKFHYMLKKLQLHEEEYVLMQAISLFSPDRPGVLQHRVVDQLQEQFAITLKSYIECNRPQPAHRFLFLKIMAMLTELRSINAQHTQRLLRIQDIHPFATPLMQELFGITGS
Peroxisome proliferator-activated receptor gamma (Homo sapiens), sequence (P37231 whole entry, looked up, the tested form may be a part): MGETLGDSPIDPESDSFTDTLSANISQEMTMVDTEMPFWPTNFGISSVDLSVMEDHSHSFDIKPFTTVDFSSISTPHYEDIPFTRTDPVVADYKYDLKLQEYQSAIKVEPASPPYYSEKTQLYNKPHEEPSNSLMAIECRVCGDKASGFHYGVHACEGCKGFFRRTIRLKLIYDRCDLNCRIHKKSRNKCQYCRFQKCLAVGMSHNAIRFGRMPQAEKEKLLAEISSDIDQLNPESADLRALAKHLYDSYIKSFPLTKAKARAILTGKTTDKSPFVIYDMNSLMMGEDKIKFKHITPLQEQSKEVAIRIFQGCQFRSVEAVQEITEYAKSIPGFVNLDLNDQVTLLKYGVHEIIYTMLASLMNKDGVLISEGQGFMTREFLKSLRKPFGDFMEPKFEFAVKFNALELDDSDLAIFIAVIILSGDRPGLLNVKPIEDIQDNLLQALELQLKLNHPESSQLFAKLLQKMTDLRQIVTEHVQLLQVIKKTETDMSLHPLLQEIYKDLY
human Thyroid Receptor alpha (THRa1), THRA (gene 7067), sequence (P10827 whole entry, looked up, the tested form may be a part): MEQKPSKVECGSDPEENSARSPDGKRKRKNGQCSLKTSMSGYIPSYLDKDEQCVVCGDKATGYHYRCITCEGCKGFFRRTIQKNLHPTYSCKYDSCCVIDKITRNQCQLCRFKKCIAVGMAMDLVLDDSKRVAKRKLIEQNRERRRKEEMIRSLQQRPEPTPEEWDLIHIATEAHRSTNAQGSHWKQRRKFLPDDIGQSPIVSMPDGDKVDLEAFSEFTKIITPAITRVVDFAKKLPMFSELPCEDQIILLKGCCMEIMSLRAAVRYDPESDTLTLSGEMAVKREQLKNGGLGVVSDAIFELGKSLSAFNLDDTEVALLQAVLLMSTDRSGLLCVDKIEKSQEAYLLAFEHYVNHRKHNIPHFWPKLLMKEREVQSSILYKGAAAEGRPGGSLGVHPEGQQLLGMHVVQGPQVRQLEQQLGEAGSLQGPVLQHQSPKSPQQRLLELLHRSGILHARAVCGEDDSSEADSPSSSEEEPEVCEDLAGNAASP
human RAR-related Orphan Receptor gamma (RORg), RORC (gene 6097), sequence (P51449 whole entry, looked up, the tested form may be a part): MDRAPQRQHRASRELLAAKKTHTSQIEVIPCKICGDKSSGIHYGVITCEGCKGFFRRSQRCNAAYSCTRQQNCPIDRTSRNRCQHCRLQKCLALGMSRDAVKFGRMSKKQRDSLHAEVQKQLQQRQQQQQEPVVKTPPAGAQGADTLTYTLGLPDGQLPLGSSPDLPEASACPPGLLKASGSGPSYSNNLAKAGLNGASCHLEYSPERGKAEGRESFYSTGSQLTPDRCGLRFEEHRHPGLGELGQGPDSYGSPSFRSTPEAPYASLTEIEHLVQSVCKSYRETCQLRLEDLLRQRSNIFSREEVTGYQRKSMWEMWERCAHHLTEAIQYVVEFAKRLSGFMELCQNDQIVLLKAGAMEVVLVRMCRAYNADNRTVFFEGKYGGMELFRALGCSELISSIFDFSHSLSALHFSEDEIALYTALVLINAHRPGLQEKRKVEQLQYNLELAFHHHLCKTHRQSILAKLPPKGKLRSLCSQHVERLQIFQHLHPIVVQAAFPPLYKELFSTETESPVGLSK
human RAR-related Orphan Receptor beta (RORb), RORB (gene 6096), sequence (Q92753 whole entry, looked up, the tested form may be a part): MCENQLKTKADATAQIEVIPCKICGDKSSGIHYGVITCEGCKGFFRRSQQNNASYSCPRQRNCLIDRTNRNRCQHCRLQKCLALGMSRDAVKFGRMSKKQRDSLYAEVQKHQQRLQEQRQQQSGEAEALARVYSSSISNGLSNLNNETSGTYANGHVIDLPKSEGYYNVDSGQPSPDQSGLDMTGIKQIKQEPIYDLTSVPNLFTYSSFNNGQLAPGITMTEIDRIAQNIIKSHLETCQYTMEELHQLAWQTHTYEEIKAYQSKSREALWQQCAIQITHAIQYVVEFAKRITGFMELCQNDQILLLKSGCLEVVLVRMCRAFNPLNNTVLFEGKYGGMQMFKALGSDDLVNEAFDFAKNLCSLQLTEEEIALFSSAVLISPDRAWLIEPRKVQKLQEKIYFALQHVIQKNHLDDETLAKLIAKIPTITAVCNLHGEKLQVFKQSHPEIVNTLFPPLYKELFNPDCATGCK

## CCC(=O)/C=C/C1C(C)=CCCC1(C)C (centres undefined)
[1]
  outcome: inactive
[2]
  outcome: inactive
[3]
  AC50: 21.4 µM (active)
[4]
  AC50: 3.77 µM (active)
[5]
  outcome: inactive
[6]
  AC50: 34.7 µM (active)

## O=C(O)c1snc(Cl)c1Cl
[1]
  outcome: inactive
[2]
  outcome: inactive
[3]
  AC50: 25.3 µM (active)
[4]
  outcome: inactive
[5]
  outcome: inactive
[6]
  outcome: inactive

## CC(C)c1cccc(O)c1
[1]
  outcome: inactive
[2]
  outcome: inactive
[3]
  outcome: inactive
[4]
  outcome: inactive
[7]
  outcome: inactive

## CCCCOCCOCCSC#N
[1]
  outcome: inactive
[2]
  outcome: inactive
[3]
  AC50: 19.8 µM (active)
[4]
  AC50: 3.36 µM (active)
[8]
  outcome: inactive
[5]
  outcome: inactive
[6]
  outcome: inactive

## CCCCCCCCC
[1]
  outcome: inactive
[2]
  outcome: inactive
[3]
  outcome: inactive
[7]
  outcome: inactive

## Clc1ccc2c(c1)C(N1CCNCC1)=Nc1ccccc1O2
[1]
  AC50: 53.9 µM (active)
[2]
  AC50: 52.9 µM (active)
[3]
  outcome: inactive
[4]
  AC50: 44.1 µM (active)
[5]
  outcome: inactive
[6]
  AC50: 55.3 µM (active)

## CCCc1c(OCCCOc2ccc(OCC(=O)O)cc2)ccc(C(C)=O)c1O
[1]
  AC50: 0.322 µM (active)
[2]
  AC50: 0.0841 µM (active)
[3]
  AC50: 0.195 µM (active)
[4]
  AC50: 26.6 µM (active)
[5]
  outcome: inactive
[6]
  AC50: 8.03 µM (active)
[7]
  outcome: inactive

## C[C@H]1C[C@H]2[C@@H]3CCC4=CC(=O)C=C[C@]4(C)[C@@]3(F)[C@@H](O)C[C@]2(C)[C@@]1(O)C(=O)COP(=O)(O)O
[1]
  outcome: inactive
[2]
  outcome: inactive
[3]
  outcome: inactive
[4]
  outcome: inactive
[5]
  outcome: inactive
[6]
  outcome: inactive

## Cc1ccc(C(=O)c2cc(O)c(O)c([N+](=O)[O-])c2)cc1
[1]
  outcome: inactive
[2]
  outcome: inactive
[3]
  AC50: 17.5 µM (active)
[4]
  outcome: inactive
[5]
  outcome: inactive
[6]
  outcome: inactive
[7]
  outcome: inactive

## NC(=O)c1ccccc1Cl
[1]
  outcome: inactive
[2]
  outcome: inactive
[3]
  outcome: inactive
[9]
  outcome: inactive
[8]
  outcome: inactive
[5]
  outcome: inactive
[6]
  outcome: inactive

## Clc1cccc(Cl)n1
[1]
  outcome: inactive
[2]
  outcome: inactive
[3]
  outcome: inactive
[4]
  outcome: inactive
[5]
  outcome: inactive
[6]
  outcome: inactive
[7]
  outcome: inactive

## CCCCCCCCCCCCCOS(=O)(=O)O
[1]
  AC50: 3.35 µM (active)
[2]
  outcome: inactive
[3]
  AC50: 12 µM (active)
[4]
  outcome: inactive
[8]
  outcome: inactive
[6]
  AC50: 12.9 µM (active)

## COC(=O)Cc1cccc2ccccc12
[1]
  outcome: inactive
[2]
  outcome: inactive
[3]
  AC50: 66.5 µM (active)
[4]
  outcome: inactive
[5]
  outcome: inactive
[6]
  AC50: 55.2 µM (active)

## CC(CCO)CCc1ccccc1 (centres undefined)
[1]
  outcome: inactive
[2]
  outcome: inactive
[3]
  outcome: inactive
[4]
  AC50: 48.2 µM (active)
[5]
  outcome: inactive
[6]
  outcome: inactive
[7]
  outcome: inactive

## CN(C)CCOCCN(C)C
[1]
  outcome: inactive
[2]
  outcome: inactive
[4]
  outcome: inactive
[9]
  outcome: inactive

## CNCCCC12CCC(c3ccccc31)c1ccccc12
[1]
  outcome: inactive
[2]
  outcome: inactive
[3]
  outcome: inactive
[4]
  outcome: inactive
[5]
  outcome: inactive

## CC(CCO)CCCC(C)(C)O (centres undefined)
[1]
  outcome: inactive
[2]
  outcome: inactive
[3]
  outcome: inactive
[4]
  outcome: inactive
[8]
  outcome: inactive
[5]
  outcome: inactive
[7]
  outcome: inactive

## COc1cc2ncnc(Nc3cccc(Cl)c3)c2cc1OC
[1]
  outcome: inactive
[2]
  outcome: inactive
[3]
  outcome: inactive
[4]
  outcome: inactive
[5]
  outcome: inactive
[7]
  outcome: inactive
